This passage reports z-score and composite z-score results from PubChem BioAssay.

The nature of assay [1]: HepG2 liver cancer cell viability effects, profiling panel, resazurin fluorescence, 24 h, PK04 Diversity Set (AID 1172). The note with it: higher = more signal.
Assay [2] in a line: basal S. cerevisiae growth modulation, no modifier, primary screen, OD600, strain BY4716, 24 h, basal condition (AID 1173). Conditions: OD600, 24 h, higher = more signal, called active from +8 up or from −8 down.
The nature of assay [3]: MM1S myeloma cell viability, profiling panel, resazurin fluorescence, basal, 24 h, PK04 Diversity Set (AID 1174).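 Note: MM1S multiple myeloma cell line.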 Conditions: higher = more signal, called active from +8 up or from −8 down. (The colour change of resazurin is a common sign of viable cells or microbes.)
Assay [4] deals with Dihydroorotate dehydrogenase (quinone), mitochondrial (Plasmodium falciparum (isolate 3D7)) (UniProt Q08210). Description: PfDHODH enzyme inhibitors, primary screen, biochemical, C-terminal His tag, absorbance 600 nm (AID 1175).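 Note: recombinant parasite enzyme with a five histidine tag at its C terminus.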 The note with it: DCIP absorbance 600 nm, higher = more signal, called active from +8 up or from −8 down.
Chain of Dihydroorotate dehydrogenase (quinone), mitochondrial (Plasmodium falciparum (isolate 3D7)) (Q08210 whole entry, looked up): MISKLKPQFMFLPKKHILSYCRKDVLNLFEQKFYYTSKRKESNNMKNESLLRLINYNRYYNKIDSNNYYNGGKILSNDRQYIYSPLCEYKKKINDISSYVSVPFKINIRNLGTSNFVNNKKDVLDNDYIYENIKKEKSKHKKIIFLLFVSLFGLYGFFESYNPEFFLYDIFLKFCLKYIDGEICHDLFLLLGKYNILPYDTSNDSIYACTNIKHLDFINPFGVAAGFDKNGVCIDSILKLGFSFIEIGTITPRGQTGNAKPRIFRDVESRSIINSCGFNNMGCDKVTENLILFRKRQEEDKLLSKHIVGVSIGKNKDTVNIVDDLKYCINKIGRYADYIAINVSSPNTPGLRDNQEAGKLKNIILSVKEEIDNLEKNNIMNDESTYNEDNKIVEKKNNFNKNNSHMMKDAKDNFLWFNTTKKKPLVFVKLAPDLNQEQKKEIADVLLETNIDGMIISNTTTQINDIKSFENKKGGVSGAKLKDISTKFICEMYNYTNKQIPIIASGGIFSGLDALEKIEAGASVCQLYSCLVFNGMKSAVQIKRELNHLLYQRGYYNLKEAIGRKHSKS
Assay [5] can be described thus: P. aeruginosa biofilm formation inhibitors, primary screen, strain PAO1, LB-PBS medium, absorbance 600 nm (AID 1176). The note with it: P. aeruginosa PAO1 growth/biofilm, A600, 12 h; higher = more signal.
A short description of assay [6]: S. cerevisiae RM11-1a growth modifiers, primary screen, strain RM11-1a, OD600, basal, 24 h (AID 1177).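 Note: cultures grown under basal conditions with no added stressor.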 Conditions: OD600, 24 h, higher = more signal, called active from +8 up or from −8 down.
The nature of assay [7]: E. coli acrAB mutant growth effects, primary screen, E. coli filamentation inducers, strain DRC39, OD650, 24 h (AID 1178).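 Note: growth measured as culture turbidity by optical density at 650 nm.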 The note with it: higher = more signal, called active from +8 up or from −8 down.
The nature of assay [8]: E. coli acrAB mutant growth effects, primary screen, E. coli filamentation inducers, strain DRC39, OD650, 48 h (AID 1179).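 Note: screen aims at cell division blockers that make cells filament.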 Conditions: E. coli DRC39 delta-acrAB growth, higher = more signal, called active from +8 up or from −8 down.
Assay [9] is described as follows: RPMI8226 myeloma cell viability, profiling panel, resazurin fluorescence, basal, 24 h, PK04 Diversity Set (AID 1180).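 Note: RPMI8826 multiple myeloma cell line at 5000 cells per well.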 Conditions: higher = more signal.
In assay [10] the target is E3 ubiquitin-protein ligase XIAP (Homo sapiens) (UniProt P98170). Nature of the assay: XIAP binders, primary screen, biophysical, small-molecule microarray, fluorescence 635 nm (AID 1181).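 Note: score merges 667 nm emission and signal to noise over triplicate slides.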 The note with it: small-molecule microarray binding, higher = more signal.
Chain of E3 ubiquitin-protein ligase XIAP (Homo sapiens) (P98170 whole entry, looked up): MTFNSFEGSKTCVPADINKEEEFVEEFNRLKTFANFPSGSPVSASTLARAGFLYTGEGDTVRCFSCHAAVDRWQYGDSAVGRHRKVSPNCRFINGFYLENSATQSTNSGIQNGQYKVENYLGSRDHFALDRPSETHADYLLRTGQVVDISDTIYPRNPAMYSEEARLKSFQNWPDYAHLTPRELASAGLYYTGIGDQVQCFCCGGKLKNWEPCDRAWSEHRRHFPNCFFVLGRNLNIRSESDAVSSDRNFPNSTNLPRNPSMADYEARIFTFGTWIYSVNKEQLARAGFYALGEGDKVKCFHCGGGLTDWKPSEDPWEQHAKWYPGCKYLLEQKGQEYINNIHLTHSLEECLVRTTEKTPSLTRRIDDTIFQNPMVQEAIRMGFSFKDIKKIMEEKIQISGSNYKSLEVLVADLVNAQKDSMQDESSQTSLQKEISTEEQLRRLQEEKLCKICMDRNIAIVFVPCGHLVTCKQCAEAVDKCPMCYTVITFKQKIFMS
For assay [11], the system named is XIP peptide (Xip251-270) binding. Description: small-molecule binders of XIP peptide, primary screen, biochemical, small-molecule microarray, fluorescence 635/667 nm, 0.1 µg/mL protein (AID 1182). Conditions: fluorescent protein binding, 635 nm, higher = more signal, called active from +8 up or from −8 down.
In a further assay the test system is XIP peptide (Xip251-270). Nature of the assay: small-molecule binders of XIP peptide, primary screen, biochemical, small-molecule microarray, fluorescence 635/667 nm, 0.5 µg/mL protein (AID 1183). The note with it: small-molecule microarray binding, fluorescence 635 nm; higher = more signal.
Assay [12] in a line: Plasmodium falciparum growth inhibition, primary screen, strain 3D7, DAPI fluorescence, 100 nL (AID 1184).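 Note: parasites grown inside human red blood cells in medium with human serum.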 The note with it: P. falciparum 3D7 growth, 3 d, higher = more signal.
The target of assay [13] is Homeobox protein Hox-A13 (Mus musculus) (UniProt Q62424). Nature of the assay: inhibitors of HoxA13-DNA binding, primary screen, biochemical, fluorescence polarization, labeled oligonucleotide (AID 1185). The note with it: 15 min, higher = more signal, called active from +8 up or from −8 down. (In general: In fluorescence polarisation assays a small probe gives low polarisation when free and higher when bound to something large.)
Chain of Homeobox protein Hox-A13 (Mus musculus) (Q62424 whole entry, looked up): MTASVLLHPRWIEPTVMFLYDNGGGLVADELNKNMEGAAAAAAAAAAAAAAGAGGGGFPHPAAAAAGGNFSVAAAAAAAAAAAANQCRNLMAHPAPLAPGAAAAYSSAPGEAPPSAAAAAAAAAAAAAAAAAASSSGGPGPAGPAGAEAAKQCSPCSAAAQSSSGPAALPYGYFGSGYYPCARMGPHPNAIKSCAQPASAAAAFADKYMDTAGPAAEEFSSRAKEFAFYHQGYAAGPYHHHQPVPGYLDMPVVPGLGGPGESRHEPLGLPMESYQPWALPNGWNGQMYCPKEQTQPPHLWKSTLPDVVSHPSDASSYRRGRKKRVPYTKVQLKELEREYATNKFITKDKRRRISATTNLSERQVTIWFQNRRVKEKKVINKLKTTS

Assay [14] can be described thus: inhibitors of hydroxyurea-induced Chk1 phosphorylation, primary screen, imaging, HeLa, phospho-Chk1 antibody, percent positive cells (AID 1186). The note with it: hydroxyurea-induced phospho-Chk1 immunofluorescence imaging, higher = more signal.
Assay [15] can be described thus: inhibitors of hydroxyurea-induced Chk1 phosphorylation, primary screen, imaging, HeLa, phospho-Chk1 nuclear intensity (AID 1187). Conditions: hydroxyurea-induced phospho-Chk1 immunofluorescence imaging, higher = more signal.

Structures are written as SMILES. Active and inactive are the calls of the source. Unless noted, the rule behind the calls is not given here.

As to `COc1ccc([Si](C)(C)[C@@H]2[C@@H](CC(=O)N3Cc4ccccc4C[C@H]3CO)O[C@]3(C(=O)N(Cc4cccc(N5CCOC5=O)c4)c4ccccc43)[C@H]2C)cc1`, the z-score was -1.02 in assay [1]; -0.238 (inactive) in [2]; -2.17 (inactive) in [3]; 0.79 (inactive) in [5]; 1.64 (inactive) in assay [6]; -0.742 (inactive) in [7]. For the same compound, the z-score in [8] was -0.655 (inactive); in [9] it was -2.05; in assay [12], -2.83; in assay [13], -2.49 (inactive); in assay [14], -0.34 (inactive); in assay [15], -0.695 (inactive). For the same compound, the composite z-score in assay [4] was 0.314 (inactive); in assay [10], -0.13; in assay [11] it was 0.0848 (inactive); with XIP peptide (Xip251-270), 0.672.

In the case of `COC(=O)[C@@]1(Cc2ccc(OC)cc2)[C@H]2c3cc(C(=O)N4CCCC4)n(CCn4cc([N+](=O)[O-])nc4C)c3C[C@H]2CN1C(=O)c1ccccc1`, the z-score in [1] was -0.916; in [2], 0.477 (inactive); in [3], -1.72 (inactive); in assay [5] it was 2.04 (inactive); in assay [6], -0.123 (inactive); in [7] it was -0.784 (inactive). The z-score was -0.552 (inactive) in [8]; -1.65 in [9]; -1.73 in assay [12]; -2.67 (inactive) in assay [13]; 1.65 (inactive) in assay [14]; 1.22 (inactive) in assay [15]. The composite z-score in assay [4] was -0.329 (inactive); in [10], 0.111; in [11] it was 1.13 (inactive); in the assay on XIP peptide (Xip251-270) it was 0.359.

Consider `O=C(NCCN1CCOCC1)[C@@H]1c2ccccc2C(=O)N(Cc2ccccc2C(F)(F)F)[C@H]1c1ccc(CO)cc1`, for which the z-score in assay [1] was 0.846; in [2], -0.139 (inactive); in assay [3] it was 1.17 (inactive); in assay [5], -0.342 (inactive); in assay [6], -0.276 (inactive); in assay [7], 0.394 (inactive). Also, the z-score in assay [8] was 0.192 (inactive); in [9], 1.44; in assay [12], -1.16; in [13], -3.55 (inactive); in [14], 0.126 (inactive); in assay [15], 0.371 (inactive). Further, the composite z-score in assay [4] was -0.899 (inactive); in assay [10], 0.0487; in assay [11], 0.3 (inactive); in the assay with XIP peptide (Xip251-270) it was 0.777.

Consider `C=C(CCCC)/C(=C/C[C@H](OC(=O)c1ccncc1)c1ccc(OCCO)cc1)c1cnc2ccccc2c1`, for which the z-score was 1.08 in [1]; -1.28 (inactive) in [2]; -0.0114 (inactive) in [3]; 0.391 (inactive) in assay [5]; 0.51 (inactive) in assay [6]; 0.709 (inactive) in [7]. In addition, the z-score in assay [8] is 0.258 (inactive); in [9] it was 1.04; in assay [12], -2.94; in assay [13] it was -2.83 (inactive); in assay [14] it was -0.658 (inactive); in assay [15], -0.869 (inactive). Moreover, the composite z-score in [4] is -2.89 (inactive); in assay [10], -0.122; in [11], 1.51 (inactive); in the assay with XIP peptide (Xip251-270), 0.754.

With `[N-]=[N+]=Nc1ccccc1[C@@H]1OC(c2ccc(OCCCO)cc2)=N[C@]1(CCS(=O)(=O)c1ccccc1)C(=O)NCC(O)CO` (some centres undefined), the z-score in assay [1] was 0.396; in assay [2], 0.143 (inactive); in assay [3] it was 0.321 (inactive); in assay [5], 0.317 (inactive); in assay [6], 0.777 (inactive); in [7] it was 0.125 (inactive). Also, the z-score in [8] was 0.638 (inactive); in assay [9], -0.315; in assay [12], -2.21; in assay [13] it was -3.99 (inactive); in assay [14] it was 0.0401 (inactive); in assay [15], 0.225 (inactive). Further, the composite z-score in assay [4] is 0.612 (inactive); in assay [10] it was -0.201; in assay [11] it was 0.0574 (inactive); with XIP peptide (Xip251-270) it was 0.947.

Take `CCCC[C@H]1C[C@@H]1[C@@H]1N(C(C)=O)[C@H](c2cccc(OC)c2)CC12CC2`: the z-score in [1] is 0.527; in assay [2], -6.41 (inactive); in assay [3], 1.05 (inactive); in assay [5], -0.499 (inactive); in assay [6] it was 0.52 (inactive); in [7], -0.083 (inactive). Also, the z-score in assay [8] is -0.791 (inactive); in assay [9], 1.43; in assay [12] it was -0.313; in assay [13], -3.27 (inactive); in assay [14] it was 0.368 (inactive); in [15], 0.638 (inactive). Also, the composite z-score in assay [4] is 0.348 (inactive); in assay [10] it was -0.0416; in assay [11], -0.233 (inactive); in the assay with XIP peptide (Xip251-270), -1.04.

Regarding `CN1C(=O)C2C(C1=O)C1C=C(c3ccc(CO)cc3)C2C(C2CC2)N1C` (centres undefined), the z-score in assay [1] was -0.849; in assay [2] it was 0.385 (inactive); in assay [3], -0.485 (inactive); in assay [5], -0.305 (inactive); in [6], 0.358 (inactive); in [7], -0.453 (inactive). Further, the z-score in [8] was -0.335 (inactive); in assay [9] it was -0.772; in assay [12], -1.97; in assay [13], -5.37 (inactive); in assay [14], -0.287 (inactive); in assay [15], -0.232 (inactive). In addition, the composite z-score is 0.918 (inactive) in [4], -0.0611 in assay [10], 0.017 (inactive) in assay [11] and 0.816 in the assay on XIP peptide (Xip251-270).

As to `C=CC1c2cc(O)c(OC)cc2CCN1C` (centres undefined), the z-score in assay [1] is -0.582; in [2], -0.457 (inactive); in assay [3] it was -0.728 (inactive); in assay [5], -0.283 (inactive); in [6], -0.071 (inactive); in [7], -0.0683 (inactive). Moreover, the z-score in assay [8] is 0.113 (inactive); in assay [9], -1.16; in assay [12] it was 0.166; in assay [13], -3.83 (inactive); in [14] it was 0.298 (inactive); in assay [15], 0.468 (inactive). Besides, the composite z-score in assay [4] was -3.34 (inactive); in assay [10], 0.031; in assay [11], 0.767 (inactive); with XIP peptide (Xip251-270) it was 0.543.

With `CC(C)NC(=O)[C@@H]1c2ccccc2C(=O)N(Cc2ccc(OC(F)(F)F)cc2)[C@H]1c1ccc(CO)cc1`, the z-score in assay [1] was -1.14; in assay [2], 0.924 (inactive); in assay [3] it was 0.155 (inactive); in assay [5], 0.627 (inactive); in assay [6], 0.91 (inactive); in [7], -0.386 (inactive). Besides, the z-score in assay [8] is -0.664 (inactive); in assay [9], 0.808; in [12] it was -1.58; in assay [13] it was -3.72 (inactive); in assay [14], 0.244 (inactive); in assay [15], 0.137 (inactive). Moreover, the composite z-score in assay [4] was -4.48 (inactive); in assay [10], -0.16; in assay [11], -0.514 (inactive); in the assay on XIP peptide (Xip251-270), 0.72.
